Laboratory results as given in the supplement of paper PMC6555819.

Key:
Experiment in all cases: PBM binding z-score (relative to random genomic background probes); higher = stronger binding; sequences stand for … in GC…GCGATTGACAGCGTAGAATGAAGG
[1] = test system: FXR:RXRa (NR concentration 270 nM, RXRa partner concentration 90 nM)
Procedure, shortened: (§1)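 On custom Agilent 4×180K arrays, double-stranded probes with 34-nt variable regions carried direct-repeat seeds, single-nucleotide variants, half-site ablations or random human genomic background. Ligand-free nuclear receptor dimers were applied for 1 h, and binding was read with antibodies against each partner (one per run). Binding z-scores come from regression-normalized fluorescence, with the random background probes as reference.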

[2] = test system: LXRa:RXRa (NR concentration 270 nM, RXRa partner concentration 90 nM)
Procedure, shortened: as §1

[3] = test system: LXRa homodimer (NR concentration 270 nM)
Procedure, shortened: as §1

[4] = test system: LXRb:RXRa (NR concentration 270 nM, RXRa partner concentration 90 nM)
Procedure, shortened: as §1

[5] = test system: LXRb homodimer (NR concentration 270 nM)
Procedure, shortened: as §1

[6] = test system: PPARa:RXRa (NR concentration 270 nM, RXRa partner concentration 90 nM)
Procedure, shortened: as §1

[7] = test system: PPARg:RXRa (NR concentration 180 nM, RXRa partner concentration 90 nM)
Procedure, shortened: as §1

[8] = test system: PPARg:RXRa 270nM:90nM, anti-RXR (NR concentration 270 nM, RXRa partner concentration 90 nM)
Procedure, shortened: as §1

[9] = test system: PPARg:RXRa 30nM:10nM, anti-RXR (NR concentration 30 nM, RXRa partner concentration 10 nM)
Procedure, shortened: as §1

[10] = test system: PPARg:RXRa 90nM:30nM, anti-RXR (NR concentration 90 nM, RXRa partner concentration 30 nM)
Procedure, shortened: as §1

Sequence | PBM binding z-score [1] | PBM binding z-score [2] | PBM binding z-score [3] | PBM binding z-score [4] | PBM binding z-score [5] | PBM binding z-score [6] | PBM binding z-score [7] | PBM binding z-score [8] | PBM binding z-score [9] | PBM binding z-score [10]
TCTAGCAGGCCAGAGGCTCACTCAAGAGGTACGG | -1.6 | -1.07 | -0.954 | -0.966 | -1.81 | -0.344 | 0.578 | 1.01 | 1.38 | 1.21
ATATGTATGTTAAGGGTCATTCAGGTTGGTTCGC | 4.05 | 4.15 | 3.41 | 4.46 | 1.5 | 5.66 | 8.29 | 7.83 | 8.13 | 8.7
ACCGACAGGTGAGTGAAGGTAACTCAGCTGGACG | 0.184 | -0.107 | -0.658 | -0.575 | -0.831 | 0.00904 | 0.444 | 0.0898 | -0.38 | -0.0157
CCTTACGGGTCAAGGTGATAGCACGGGTGGTACG | 5.64 | 3.5 | -0.313 | 2.67 | -0.389 | 4.8 | 4.43 | 4.52 | 1.62 | 3.34
CCTACTGGGCAACGAAAGGTCATTGATTCAGTGA | 3.6 | 5.33 | 5.51 | 4.2 | 0.197 | 4.2 | 2.1 | 3.54 | 0.974 | 2.72
TTTCAAAGTTCAAAGGTAACGTAAGTATCCACAC | 7.1 | 6.88 | 6.41 | 4.86 | 2.71 | 5.69 | 6 | 6.43 | 3.39 | 5.49
GGTTGTAGATCAAGGTTAAGAAAGACTAAGCTAA | 0.73 | 1.3 | 0.323 | 1.19 | 0.361 | 1.5 | 0.938 | 1.63 | 0.752 | 1.31
TAGCCTAGTTCATTGGGCCAGTATAGTACGCATC | -0.0548 | 0.147 | -0.141 | 0.139 | -0.687 | 0.81 | 0.461 | 0.538 | -0.446 | 0.253
ATAATGAGGTTAAGATCAGGGAAACAGAATACAT | 2.39 | 2.59 | 0.379 | 2.15 | 0.727 | 3.79 | 3.01 | 2.48 | 1.48 | 2.19
AGTCAAAGATCACTAGGTAACGTAAGATTCAGCT | -0.239 | 0.0788 | -0.206 | 0.152 | -0.329 | 1.52 | 2.34 | 2.95 | 0.876 | 2.3
GCGACTGGGGCATCCGCAGGTTACCATAACTTAA | -0.134 | -0.356 | -0.324 | 0.722 | -0.515 | 1.06 | 0.756 | 0.848 | -0.543 | 0.0228
GCTCGGAGTACAAGGTCAGAGCTTTGTCCGTAGA | 1.17 | 1.6 | 0.0814 | 1 | -0.761 | 2.17 | 0.501 | 1.48 | -0.171 | 0.497
CATTACGGGTCACTCCAGGTTATAGCATCGGAGT | 5.62 | 7.54 | 4.42 | 5.55 | 1.54 | 4.96 | 4.53 | 4.77 | 1.56 | 3.53
